Screens: PubChem BioAssay, The Scripps Research Institute Molecular Screening Center
Hits are enriched below; roughly 3.4% of the tested compounds scored in any of these assays.
pPAFAH FP inh: pPAFAH enzyme inhibitors, primary screen, biochemical, fluorescence polarization, human; Platelet-activating factor acetylhydrolase (Homo sapiens), Q13093; inhibition, % at 3.39 µM; actives 1.5% (n = 330,000); recombinant pPAFAH, FP-rhodamine probe fluorescence polarization;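 active = inhibition above the mean inhibition across the screen plus 3 SD, cut at about 25% in these data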;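 also: inhibitors block binding of the rhodamine activity-based probe so polarization drops; 0% = enzyme with DMSO and 100% = wells lacking pPAFAH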
PAFAH1B2 FP inh: PAFAH1B2 enzyme inhibitors, primary screen, biochemical, fluorescence polarization, human | Platelet-activating factor acetylhydrolase IB subunit alpha2 (Homo sapiens), P68402 | recombinant PAFAH1B2, FP-rhodamine activity probe | inhibition, % at 3.39 µM | actives 1.2% (n = 340,000) | AID 492953, 2010;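 active = inhibition above the mean of all tested compounds plus 3 SD, cut at about 24% in these data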;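 also: 0% = enzyme with DMSO and 100% = wells lacking PAFAH1B2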
PP5 primary: PP5 phosphatase inhibitors, primary screen, biochemical, fluorescence; Serine/threonine-protein phosphatase 5 (Homo sapiens), P53041; actives 0.18% (n = 320,000); AID 1987, 2009; purified PP5c, OMFP substrate fluorescence; inhibition, % at 6.7 µM;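 active = inhibition above the campaign's mean inhibition across all tested compounds plus 3 SD, cut at about 9.5% in these data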;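 also: 0% = DMSO only and 100% = 100 µM cantharidin control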
PAFAH1B3 inh: PAFAH1B3 enzyme inhibitors, primary screen, biochemical, fluorescence polarization, human | Platelet-activating factor acetylhydrolase IB subunit alpha1 (Homo sapiens), Q15102 | recombinant PAFAH1B3, FP-rhodamine probe | inhibition, % at 3.39 µM | actives 0.28% (n = 340,000) | AID 492972, 2010;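 active = inhibition above the screen-wide average of all tested compounds plus 3 SD, cut at about 25% in these data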;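 also: 0% = enzyme with DMSO only and 100% = wells lacking PAFAH1B3 protein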
Target sequence (Q15102 whole entry, looked up): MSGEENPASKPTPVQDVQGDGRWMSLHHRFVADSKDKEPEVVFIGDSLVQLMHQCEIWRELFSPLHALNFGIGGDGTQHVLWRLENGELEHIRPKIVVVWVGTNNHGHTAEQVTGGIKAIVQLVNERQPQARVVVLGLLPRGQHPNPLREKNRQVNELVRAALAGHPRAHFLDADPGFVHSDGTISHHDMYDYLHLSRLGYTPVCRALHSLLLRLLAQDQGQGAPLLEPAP
PP1 inh: PP1-alpha phosphatase inhibitors, primary screen, counter-screen for PP5 inhibitor project, biochemical, fluorescence, OMFP substrate, single point; actives 0.9% (n = 320,000); purified PP1alpha; Serine/threonine-protein phosphatase PP1-alpha catalytic subunit (Homo sapiens), P62136; inhibition, % at 6.7 µM;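 active = inhibition above the mean inhibition of all tested compounds plus 3 SD, computed separately for each screening campaign, cut at about 15% in these data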
Target sequence (P62136 whole entry, looked up): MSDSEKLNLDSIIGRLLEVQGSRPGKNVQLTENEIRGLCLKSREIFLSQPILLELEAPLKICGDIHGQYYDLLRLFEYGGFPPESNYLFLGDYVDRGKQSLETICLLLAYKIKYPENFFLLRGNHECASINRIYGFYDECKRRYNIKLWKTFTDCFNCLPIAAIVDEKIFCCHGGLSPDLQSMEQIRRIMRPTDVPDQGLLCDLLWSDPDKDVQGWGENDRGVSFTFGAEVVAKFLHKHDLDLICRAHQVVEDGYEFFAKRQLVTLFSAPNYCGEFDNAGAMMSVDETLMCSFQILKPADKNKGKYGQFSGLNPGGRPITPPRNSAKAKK
PAFAH2 inh: PAFAH2 enzyme inhibitors, primary screen, biochemical, fluorescence polarization, human; recombinant PAFAH2, FP-rhodamine activity probe; inhibition, % at 3.39 µM; actives 0.99% (n = 340,000); AID 492956, 2010;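 active = inhibition above the mean over all tested compounds plus 3 SD, cut at about 30% in these data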;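 also: inhibitors block probe labeling of enzyme so polarization drops; 0% = enzyme with DMSO and 100% = wells lacking PAFAH2 protein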
PP1 inh confirm: PP1 phosphatase inhibitors, confirmation, biochemical, fluorescence, OMFP substrate, triplicate; AID 2358, 2010; actives 52% (n = 1,900); shares compounds with PP1 inh; purified PP1alpha; inhibition, % at 6.7 µM;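 active = mean PP1 inhibition above a set limit taken from the earlier primary screen, cut at about 15% in these data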
PP5 inh counter: PP5 phosphatase inhibition by PP1 hits, confirmation, counter-screen for PP1 inhibitor project, biochemical, fluorescence, triplicate; shares compounds with PP1 inh; purified PP5c, OMFP fluorescence; inhibition, % at 6.7 µM; actives 4% (n = 1,900); AID 2360, 2010;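 active = mean PP5 inhibition over triplicate wells above about 9.5% taken from the earlier PP1 screen, limit read from the data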
* = called active by the depositor; nt = no result shown.

SMILES	pPAFAH FP inh	PAFAH1B2 FP inh	PP5 primary	PAFAH1B3 inh	PP1 inh	PAFAH2 inh	PP1 inh confirm	PP5 inh counter
O=C(CN1CCCN(Cc2ccc(F)cc2Cl)C1=O)NC1CCCCCC1	2	4	0	5	43*	1	-5	-5
COc1ccc(NC(=O)C2C3CCC(O3)C2C(=O)O)c(C)c1 (stereo unspecified)	3	3	65*	1	62*	1	12	27*
COC(=O)c1sc(N)c(C(=O)OC)c1COC(=O)C1CC(=O)N(Cc2ccco2)C1 (stereo unspecified)	7	3	2	11	18*	8	-3	-2
Cc1cc(Br)ccc1NC(=O)C1C2CCC(O2)C1C(=O)O (stereo unspecified)	1	1	63*	6	55*	4	9	16*
COc1ccc(-c2oc3ccccc3c2C#Cc2cncn2C)cc1	14	3	3	4	18*	3	25*	-6
NC(=O)[C@H](Cc1cc2ccccc2s1)NC(=O)[C@@H]1CC2(CC(c3cccc(NC(=O)[C@@H]4CCC(=O)N4)c3)=NO2)CN1C(=O)/C=C/c1c(F)cccc1Cl (stereo partly specified)	-10	-11	5	-42	30*	-28	20*	6
Cc1cccc(N2C(=O)C(O)=C(C(=O)c3cccs3)C2c2cccc(Oc3ccccc3)c2)n1 (stereo unspecified)	13	9	0	8	25*	19	25*	-2
COc1ccc(CNC(=O)c2ccc(CNc3c(NC4CCCCC4)c(=O)c3=O)cc2)cc1	0	6	2	-12	25*	-1	14	-4
CCN(CC)C(=O)CSc1nnc(-c2ccccn2)n1Cc1ccccc1	7	2	1	-5	-5	-1	nt	nt
Cc1cccc(C(=O)N=c2c(C#N)cc3c(=O)n4cccc(C)c4nc3n2Cc2ccco2)c1	20	3	3	9	25*	9	7	-1
Cc1cc(C2=NNC(=NC3CC3)SC2)c(C)n1-c1ccccc1F	15	3	2	15	14	6	nt	nt
CCN(CC(=O)NCc1ccc(Cl)cc1)C(=O)/C=C/c1ccc(C#N)cc1	3	1	-1	2	5	-1	nt	nt
O=C(O)c1c[nH]c2c([N+](=O)[O-])cccc2c1=O	nt	12	nt	17	nt	15	nt	nt
c1ccc(COc2ccc(-c3sc(Nc4ccccc4)n[n+]3-c3ccccc3)cc2)cc1	0	nt	5	nt	20*	nt	5	-1
CCCOC1CCCN(C(=O)c2ccc3oc(C(C)C)nc3c2)C1 (stereo unspecified)	3	3	1	17	-5	8	nt	nt
COc1ccc(-c2coc3c(CN4CCCCC4)c(O)c(CN4CCCCC4)c(O)c3c2=O)cc1	8	nt	4	nt	29*	nt	-9	-8
CN(C)C(CNC(=S)Nc1ccc(F)cc1)c1cccnc1 (stereo unspecified)	4	0	2	2	1	-5	nt	nt
Cc1cc(C)n2c(SCC(O)=C(C#N)c3nc4ccccc4[nH]3)nnc2n1	nt	2	nt	3	nt	3	nt	nt
Cc1cc(N2C(=O)C(O)=C(C(=O)c3cc4ccccc4o3)C2c2ccc(OC(C)C)cc2)no1 (stereo unspecified)	6	7	0	5	23*	5	34*	-2
C#CCOCCOCCOCCNc1nc(N2CCN(C(=O)[C@H](CCCCN)n3cc(CCCC)nn3)CC2)nc(N2CCN(C(=O)[C@H](Cc3ccc(O)cc3)n3cc(CCO)nn3)CC2)n1	7	1	2	-7	21*	7	-10	0
CCN(CC)CCCN=Cc1c(-c2ccccc2)[nH]n(-c2nc3ccccc3s2)c1=O	5	12	3	10	30*	7	5	-1
COc1cccc(C2Nc3c(F)cc(Br)cc3C3C=CCC32)c1OC (stereo unspecified)	0	2	-1	16	-3	9	nt	nt
N#Cc1nc(-c2ccc(OCc3ccccc3)cc2)oc1NCCCn1ccnc1	17	11	5	15	21*	-3	9	1
O=C(NCc1ccccc1F)c1ccncc1	0	7	1	2	-4	5	nt	nt
CCn1c(=O)n(CC)c2cc(N3CCCC3)c(NC(=O)c3ccc(C)c([N+](=O)[O-])c3)cc21	4	-3	1	-1	-2	9	nt	nt
SMILES	pPAFAH FP inh	PAFAH1B2 FP inh	PP5 primary	PAFAH1B3 inh	PP1 inh	PAFAH2 inh	PP1 inh confirm	PP5 inh counter
COc1cnc(-c2ccccn2)nc1Sc1ccccc1Cl	1	-1	6	-2	47*	-5	51*	6
O=Cc1ccc(C(=O)OCC(=O)NCc2ccco2)cc1	-5	-1	nt	2	nt	20	nt	nt
O=C(NNc1cc(Cl)ccc1Cl)c1cccs1	-3	nt	-3	nt	-2	nt	nt	nt
O=C(N=Nc1c(O)[nH]c2ccccc12)c1cc(-c2cccs2)[nH]n1	14	8	4	8	18*	0	24*	3
Cc1ccc(OCCC(=O)OCC(=O)NCCc2ccccc2)cc1	24	11	-1	3	-7	5	nt	nt
COc1cccc2cc(/C(C)=N/Nc3nc(-c4cc(C)ccc4C)cs3)c(=O)oc12	18	4	1	3	20*	0	19*	1
N/C(=N\OC(=O)c1ccc(F)cc1)c1ccccc1	2	4	1	6	-3	5	nt	nt
O=C1c2cccc3cccc(c23)C(=O)N1CC1CCN(CC(O)COc2ccc3ccccc3c2)CC1 (stereo unspecified)	-2	-3	0	0	34*	-4	0	1
CCCCCCSC1=C(C#N)C(c2ccccc2)CC(=O)N1 (stereo unspecified)	13	12	1	3	-4	1	nt	nt
CCOC(=O)c1sc(CS(=O)(=O)c2ccc(Cl)cc2)nc1C	5	7	0	-2	0	-7	nt	nt
CCCN(CCC)CC(O)CN1C(=O)N(CN2C(=O)N(CC(O)CN(CCC)CCC)C(=O)C2(C)C)C(C)(C)C1=O (stereo unspecified)	4	9	4	4	-2	-4	nt	nt
CCCn1cnc2c(SCc3ccccc3Cl)nc(N)nc21	nt	-1	nt	1	nt	12	nt	nt
